High-throughput results: PubChem BioAssay, National Center for Advancing Translational Sciences (NCATS)
TDP43 rescue = TDP-43 toxicity inhibition in yeast; Potency, µM (titrated, usually from 46.1 µM), without a hit: top-dose growth rescue (activation), actives largely listed as activators; AID 652104; actives 1.8% (n = 410,000); TDP-43 expressing yeast growth rescue, BacTiter-Glo, 24 h; also: % of control where 0% means no effect; nearly all actives have a fitted effect of over 50% in size
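Luminescence from BacTiter-Glo reports growth of TDP-43-expressing yeast after 24 hr at 30 deg C with compound. Cells were raffinose-pregrown to mid-log, then seeded in galactose medium at OD600=0.02.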
FUS suppressor = rescues growth of FUS-expressing yeast. Potency, µM (top dose mostly 76.6 µM), most hits filed as activators. S. cerevisiae FUS-expressing, growth rescue, OD600, 24 h. actives 0.24% (n = 390,000);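 also: plate controls were DMSO vehicle for no effect and reference control for full effect; nearly all actives have a fitted effect of over 55% in size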
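Absorbance at 600 nm, taken 24hr after compound addition, measured rescue of FUS-yeast growth at 30C. Induction used 2% galactose with seeding at OD 0.005. Controls: CP55940 from 92uM final, DMSO only.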
Abeta yeast res = restores growth of yeast expressing A-beta42 peptide; AID 1347071; Potency, µM (doses to about 46.1 µM), usual class: activators; yeast expressing A-beta42, growth rescue, OD600, 48 h; response scale: 0% DMSO, 100% iron-clioquinol control; actives 0.063% (n = 410,000); also: nearly all actives have a fitted effect of over 55% in size
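Yeast growth medium received pinned compounds, then yeast cells expressing toxic A-beta were added; plates incubated at 30 C for 48 hr. Growth read as absorbance at 600 nm, normalized to DMSO and equimolar FeCl3 plus clioquinol controls.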
aSyn rescue = inhibitors of alpha-synuclein toxicity in yeast; Yeast expressing alpha-synuclein, growth rescue, BacTiter-Glo, 24 h; Potency, µM (highest dose often 46.1 µM), without a hit: at the highest dose growth rescue (activation), hits mostly activators; actives 0.14% (n = 370,000); also: % of control where 0% means no effect; nearly all actives have a fitted effect of over 65% in size
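Readout is rescue of growth in alpha-synuclein-expressing yeast, so inhibitors of toxicity appear as activators. Growth after 24 hr at 30 deg C in galactose medium is quantified by luminescence.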
* = called active by the depositor; i = inactive; ? = inconclusive; / = no result given; ! = a repeat was not active; [ ] = remark or other dose. Compounds with a hit are over-represented: about 2.1% of the library has one in this group of screens. Calls follow the shape of the dose curve; as a rule, active = well fitted curve in the direction sought with a large enough effect; inconclusive = small, poorly fitted or top-dose-only effect, or another doubt; inactive = no such curve, though single readings can be large; an effect the other way counts as inactive or inconclusive. Potency is read from the fitted curve at half-maximal effect.

SMILES	TDP43 rescue	FUS suppressor	Abeta yeast res	aSyn rescue
CC(=O)Nc1ccc2c(c1)nc(C)n2-c1ccccc1	-5%	i	i	1%
COc1ccc(NS(=O)(=O)c2ccc3ccccc3c2)c2ncccc12	?	i	4.5µM*	?
COc1nc(Nc2cccc(C(F)(F)F)c2)nc(OC)n1	14µM*	i	i	-9%
CC(C)(C)C(O)C(Cc1ccccc1Cl)n1cncn1 (stereo not given)	35µM*	i	i	14%
CCCCn1nc(NC(=O)CC)c2cc3cc(OC)ccc3nc21	11µM*	i	i	0%
Brc1ccc2nc(-c3ccco3)c(Cc3ccsc3)n2c1	3.2µM*	i	i	6%
COc1ccc(-c2nn3c(-c4ccccc4)nnc3s2)cc1	14µM*	?	i	1%
CSc1ccc(CCNC(=O)c2nn(C)c3c2CS(=O)(=O)c2ccccc2-3)cc1	25µM*	i	i	8%
c1ccc(Nc2nc(-c3cccs3)cs2)nc1	35µM*	i	i	-21%
O=C(Nc1ccc(Br)cc1)OC1CC2CC1[C@H]1CCCCN1[C@H]2Cc1ccccc1 (stereo not given in full)	/	i	/	/
CCOC(=O)[C@]12CCCC=C1N(Cc1ccc(Cl)cc1Cl)C(=O)[C@H](CC(=O)N1CCN(C(=O)c3ccco3)CC1)C2	16µM*	18µM*	i	29%
COc1ccc(C)cc1NC(=O)C1CC1c1ccccc1 (stereo not given)	16µM*	i	i	-29%
Cc1cc(C(=O)Cn2nc(C(=O)O)c3ccccc3c2=O)c(C)n1-c1ccc(OC(F)F)cc1	30%	?	i	0%
CCc1nc(Nc2ccccc2OC)c2oc3ccccc3c2n1	13µM*	i	i	-2%
Cc1cccc(N2CCN(C(=O)C(C)n3nc(C)n4c(cc5occc54)c3=O)CC2)c1C (stereo not given)	22µM*!	i	i	6%
COc1ccc(C#Cc2ccc3c(c2)O[C@H](CN(C)S(=O)(=O)c2ccccc2F)[C@H](C)CN([C@H](C)CO)S3(=O)=O)cc1	26%	28µM*	i	-3%
CCOC(=O)Nc1ccc2c(c1)N(C(=O)CN(C)C)c1ccccc1S2	-5%	i	i	-3%
CCCCNC(=O)CSc1nc2nc(C)c(Cc3c(F)cccc3Cl)c(C)n2n1	18%	i	i	/
COc1ccc(-n2nc([N+](=O)[O-])c(=NCCc3cccc(C)c3)n2O)cc1	13µM*	i	i	5%
O=C(c1ccc(F)cc1)N1CCC(c2nc3ccccc3o2)CC1	29%	i	i	/
Brc1ccc(Cn2nnc(-c3ccc(N4CCOCC4)cc3)n2)cc1	/	i	/	/
O=C(NC(=S)Nc1ccccc1N1CCCC1)c1cccc(F)c1	0%	i	7.9µM*	0%
CCOc1ccc(NC(=O)c2cnn3c2NC(c2ccccc2)=CC3c2cccc(OC)c2OC)cc1 (stereo not given)	27%[9.22 µM]	22µM*	i	/
O=C(NCc1ccco1)O[C@@H]1CC[C@@]23CCCN2C(=O)CCC[C@H]3C1	/	i	/	/
CCOC(=O)/C(=N/Nc1ccc(OC)cc1)N1CCCc2ccccc21	13µM*	i	i	0%
SMILES	TDP43 rescue	FUS suppressor	Abeta yeast res	aSyn rescue
Cc1ccc2c(/C=C/c3ccc(N(C)C)cc3)ccnc2c1	/	/	/	-14%
Fc1ccc2nc(Nc3ccccc3)sc2c1	16µM*	i	?	-11%
CC(C)[C@H](N)C(=O)N1CCC[C@@H]1C(=O)N1CCC2CCN(S(=O)(=O)c3ccccc3)CC21 (stereo not given in full)	/	i	/	/
COC(=O)[C@]12C[C@H](CC(=O)N3CCCC3)C(=O)N(CCc3ccc(OC)c(OC)c3)C1=C[C@H](COCc1ccccc1)O[C@@H]2C	/	i	/	/
Cc1cc(C)cc(-n2c(C)nc3cc(C(=O)O)ccc32)c1	13µM*!	i	i	-1%
COC(=O)C1CN(CCO)CCS(=O)(=O)N1Cc1cccc(Cl)c1 (stereo not given)	/	i	/	/
COc1cc(C(=O)N2CCc3c([nH]c4ccccc34)C2c2ccccc2)cc(OC)c1OC (stereo not given)	8%	?	i	/
COc1cc2nc(/C=C/c3cc(OC)c(OC)c(OC)c3)sc2cc1SC	-22%	?	i	-3%
N#Cc1nc(-c2ccccc2)cc(-c2ccccc2)n1	/	/	/	-2%
CC(C)c1ccc(NC(=O)CS(=O)(=O)c2cccc3nsnc23)cc1	25µM*	i	i	?
Cc1noc(C)c1-c1ccc(C(=O)NCCc2ccccc2)c2occc12	32µM*	?	i	-19%
COc1ccccc1OCC(=O)Sc1ccc(C)cc1	?	i	i	25%
CCOC(=O)C1=C(c2ccccc2)NC(=S)NC1c1ccc(C)c([N+](=O)[O-])c1 (stereo not given)	6%	/	i	-4%
C=CCN(C)CC#Cc1ccccc1C	/	i	/	/
CC1CC(C)CN(c2oc(-c3ccc(OCc4ccccc4Cl)cc3)nc2C#N)C1 (stereo not given)	/	/	/	7%
O=C(c1cccs1)N1CCN(c2nnc(-c3ccccc3)c3ccccc23)CC1	18µM*	i	i	10%
CCOC(=O)C1CC(c2ccc(Cl)cc2)=NNC1=O (stereo not given)	8%	i	i	13%
Cc1ccc(S(=O)(=O)NC(=O)c2cc(C)n(-c3ccccc3)c2C)cc1	?	i	i	-9%
CCC1CCc2sc(C(=O)O)cc2C1 (stereo not given)	14µM*	i	i	18%
COc1cc(-c2nnc(COc3ccc4ccccc4c3)o2)cc(OC)c1OC	28µM*	/	i	6%
COc1ccc(CSCCNC(=S)Nc2ccccc2)cc1Cl	20µM*	i	?	4%
COc1ccc(C(=O)c2cnc3ccccc3c2-c2ccccc2)cc1	35µM*	i	i	13%
CCOC(=O)C1=CCN(S(=O)(=O)c2ccccc2)C1c1ccc(Cl)cc1 (stereo not given)	35µM*	i	i	28%
CCC(=O)Nc1ccc2nc(SCCOc3ccc(C)cc3OC)sc2c1	22%	i	i	/
CC(=O)c1c(C)[nH]c(C(=O)OCc2c(F)cccc2Cl)c1C	9%[9.22 µM]	i	i	-1%
SMILES	TDP43 rescue	FUS suppressor	Abeta yeast res	aSyn rescue
O=C(CSc1nnc(-c2ccco2)n1-c1ccc(Cl)cc1)Nc1ccc(S(=O)(=O)Nc2nccs2)cc1	/	25µM*	/	/
O=C(CSc1nccn1Cc1ccccc1)NCc1ccc(F)cc1	4%	i	i	8%
Cc1cc(-c2nc(-c3ccncc3)no2)ccc1[N+](=O)[O-]	11µM*	i	i	-3%
CC(C)(C)c1csc(NC(=O)c2cccs2)n1	16µM*	i	i	-13%
O=C(C1CCCCC1)N(Cc1cccnc1)c1nc2ccc(Cl)cc2s1	?	i	i	/
O=C(NCc1ccccc1)c1nc(S(=O)(=O)Cc2ccccc2)ncc1Cl	10µM*	i	i	21%
O=C(OCc1cc(Cl)cc2c1OCOC2)c1cccnc1Cl	?	i	i	16µM*
